Laboratory results as given in PubChem BioAssay (EPA / NIEHS).
Where “and” joins values, the source holds several entries; their conditions need not be identical. Equal entries are not always repeated. Results filed as inconclusive are left out. More than one record can exist for a structure, and the calls need not agree. Calls of active or inactive are those of the source. How the source made its calls, unless noted: active means hit-call score of the fitted dose curve at least 0.9, where 1 is the maximum; inactive means score below 0.9.

Key:
[1] = molecular target: human RAR-related Orphan Receptor beta (RORb), RORB (gene 6096) (UniProt Q92753); experiment: ATG_RORb_TRANS: Attagene TRANS-FACTORIAL HepG2 Assay for human RAR-related Orphan Receptor beta (RORb) (AID 2283010; active means hit-call score of the fitted dose curve at least 0.9, where 1 is the maximum)
human RAR-related Orphan Receptor beta (RORb), RORB (gene 6096), sequence (Q92753 whole entry, looked up, the tested form may be a part): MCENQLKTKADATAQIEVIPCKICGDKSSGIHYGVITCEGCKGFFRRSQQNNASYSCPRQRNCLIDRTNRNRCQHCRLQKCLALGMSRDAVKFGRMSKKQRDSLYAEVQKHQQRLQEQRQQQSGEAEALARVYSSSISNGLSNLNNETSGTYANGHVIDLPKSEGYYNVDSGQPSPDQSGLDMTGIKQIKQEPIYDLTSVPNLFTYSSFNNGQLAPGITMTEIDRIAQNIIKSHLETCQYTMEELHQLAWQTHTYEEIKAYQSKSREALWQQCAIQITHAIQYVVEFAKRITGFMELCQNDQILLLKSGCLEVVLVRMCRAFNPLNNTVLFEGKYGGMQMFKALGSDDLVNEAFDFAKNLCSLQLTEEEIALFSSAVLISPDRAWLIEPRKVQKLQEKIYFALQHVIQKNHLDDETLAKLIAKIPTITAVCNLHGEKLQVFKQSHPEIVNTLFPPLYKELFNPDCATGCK
Method in brief: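 HepG2 cells transiently transfected with GAL4-UAS reporter units expressing chimeric NR-Gal4 protein; reporter mRNA measured 24 h after dosing by RT-PCR, 6-FAM labelling and capillary electrophoresis. Gain-of-signal fitted relative to DMSO baseline.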

[2] = molecular target: human RAR-related Orphan Receptor gamma (RORg), RORC (gene 6097) (UniProt P51449); experiment: ATG_RORg_TRANS: Attagene TRANS-FACTORIAL HepG2 Assay for human RAR-related Orphan Receptor gamma (RORg) (AID 2283011; active means hit-call score of the fitted dose curve at least 0.9, where 1 is the maximum)
human RAR-related Orphan Receptor gamma (RORg), RORC (gene 6097), sequence (P51449 whole entry, looked up, the tested form may be a part): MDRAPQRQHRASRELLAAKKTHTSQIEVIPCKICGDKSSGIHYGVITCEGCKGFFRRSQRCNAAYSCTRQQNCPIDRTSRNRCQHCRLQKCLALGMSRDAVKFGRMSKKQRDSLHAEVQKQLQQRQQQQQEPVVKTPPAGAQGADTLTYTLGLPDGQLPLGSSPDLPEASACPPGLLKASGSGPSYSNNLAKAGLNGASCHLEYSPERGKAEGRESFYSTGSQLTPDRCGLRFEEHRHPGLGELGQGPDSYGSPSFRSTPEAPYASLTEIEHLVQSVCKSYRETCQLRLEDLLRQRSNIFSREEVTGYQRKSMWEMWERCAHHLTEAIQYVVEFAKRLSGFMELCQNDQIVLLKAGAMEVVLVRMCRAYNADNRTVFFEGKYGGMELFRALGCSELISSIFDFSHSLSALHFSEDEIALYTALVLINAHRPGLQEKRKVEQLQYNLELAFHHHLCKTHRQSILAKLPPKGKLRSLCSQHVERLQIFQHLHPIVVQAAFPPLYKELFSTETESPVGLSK
Method in brief: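 HepG2 cells transiently transfected with GAL4-UAS reporter units and chimeric RORg-Gal4 construct; after 24 h chemical exposure, reporter mRNA measured by RT-PCR with fluorescent capillary electrophoresis, gain of signal fitted against DMSO.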

[3] = molecular target: Retinoic acid receptor RXR-alpha (Homo sapiens) (UniProt P19793); experiment: ATG_RXRa_TRANS: Attagene TRANS-FACTORIAL HepG2 Assay for human Retinoid X Receptor alpha (RXRa) (AID 2283012; active means hit-call score of the fitted dose curve at least 0.9, where 1 is the maximum)
Retinoic acid receptor RXR-alpha (Homo sapiens), sequence (P19793 whole entry, looked up, the tested form may be a part): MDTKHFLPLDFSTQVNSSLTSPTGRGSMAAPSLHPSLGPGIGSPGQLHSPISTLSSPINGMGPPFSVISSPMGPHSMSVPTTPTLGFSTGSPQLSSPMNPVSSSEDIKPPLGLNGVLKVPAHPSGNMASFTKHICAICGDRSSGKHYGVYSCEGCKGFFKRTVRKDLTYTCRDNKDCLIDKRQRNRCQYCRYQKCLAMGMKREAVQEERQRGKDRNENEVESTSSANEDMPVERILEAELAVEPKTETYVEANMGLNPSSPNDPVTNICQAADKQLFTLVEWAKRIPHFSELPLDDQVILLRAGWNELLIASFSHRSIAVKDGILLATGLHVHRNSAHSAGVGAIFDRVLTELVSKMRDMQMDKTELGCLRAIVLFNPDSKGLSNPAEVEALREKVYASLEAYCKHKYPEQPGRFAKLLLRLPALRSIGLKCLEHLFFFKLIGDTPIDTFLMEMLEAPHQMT
Method in brief: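 HepG2 cells transiently transfected with GAL4-UAS reporter units and chimeric RXRa-Gal4 protein, treated 24 h. Reporter mRNA measured by RT-PCR, fluorescent labelling, HpaI digestion and capillary electrophoresis. Induction fitted against DMSO.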

[4] = molecular target: human Retinoid X Receptor beta (RXRb), RXRB (gene 6257) (UniProt P28702); experiment: ATG_RXRb_TRANS: Attagene TRANS-FACTORIAL HepG2 Assay for human Retinoid X Receptor beta (RXRb) (AID 2283013; active means hit-call score of the fitted dose curve at least 0.9, where 1 is the maximum)
human Retinoid X Receptor beta (RXRb), RXRB (gene 6257), sequence (P28702 whole entry, looked up, the tested form may be a part): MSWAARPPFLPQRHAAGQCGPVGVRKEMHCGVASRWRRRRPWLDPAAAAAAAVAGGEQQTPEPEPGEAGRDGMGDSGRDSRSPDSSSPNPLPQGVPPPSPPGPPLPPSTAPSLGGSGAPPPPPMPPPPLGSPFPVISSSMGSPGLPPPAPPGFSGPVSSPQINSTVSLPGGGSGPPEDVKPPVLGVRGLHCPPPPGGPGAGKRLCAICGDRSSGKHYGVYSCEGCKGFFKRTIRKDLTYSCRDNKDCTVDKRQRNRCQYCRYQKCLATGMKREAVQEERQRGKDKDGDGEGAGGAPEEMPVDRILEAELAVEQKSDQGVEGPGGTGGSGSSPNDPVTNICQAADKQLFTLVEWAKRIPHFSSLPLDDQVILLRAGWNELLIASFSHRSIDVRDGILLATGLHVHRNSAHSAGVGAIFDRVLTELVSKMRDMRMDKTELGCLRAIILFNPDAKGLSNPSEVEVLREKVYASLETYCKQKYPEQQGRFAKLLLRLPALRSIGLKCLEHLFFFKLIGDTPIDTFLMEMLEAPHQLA
Method in brief: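 HepG2 cells were transiently transfected with multiplexed GAL4-UAS reporters and a chimeric RXRb-Gal4 construct, then exposed for 24 h. Reporter mRNA was quantified by RT-PCR, FAM labeling, HpaI digestion and capillary electrophoresis; gain of signal was scored against DMSO.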

[5] = molecular target: human Thyroid Receptor alpha (THRa1), THRA (gene 7067) (UniProt P10827); experiment: ATG_THRa1_TRANS: Attagene TRANS-FACTORIAL HepG2 Assay for human Thyroid Receptor alpha (THRa1) (AID 2283014; active means hit-call score of the fitted dose curve at least 0.9, where 1 is the maximum)
human Thyroid Receptor alpha (THRa1), THRA (gene 7067), sequence (P10827 whole entry, looked up, the tested form may be a part): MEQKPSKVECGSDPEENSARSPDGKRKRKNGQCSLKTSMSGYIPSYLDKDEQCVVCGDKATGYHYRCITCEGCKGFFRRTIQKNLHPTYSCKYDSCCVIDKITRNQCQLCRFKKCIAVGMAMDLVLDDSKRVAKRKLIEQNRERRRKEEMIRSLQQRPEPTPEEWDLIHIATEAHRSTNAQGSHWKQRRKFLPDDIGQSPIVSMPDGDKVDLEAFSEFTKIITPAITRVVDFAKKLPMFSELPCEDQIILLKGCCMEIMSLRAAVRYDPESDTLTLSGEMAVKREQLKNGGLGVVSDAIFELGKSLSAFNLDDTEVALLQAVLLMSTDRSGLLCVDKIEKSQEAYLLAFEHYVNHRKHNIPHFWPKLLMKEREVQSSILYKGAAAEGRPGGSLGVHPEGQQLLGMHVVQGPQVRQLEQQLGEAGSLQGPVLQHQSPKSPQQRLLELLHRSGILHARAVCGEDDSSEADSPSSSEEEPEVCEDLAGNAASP
Method in brief: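 HepG2 cells transiently transfected with chimeric NR-Gal4 and GAL4-UAS reporter units, dosed 24 h. Reporter mRNA quantified by RT-PCR, fluorescent labeling, HpaI digestion and capillary electrophoresis; gain-of-signal fit versus DMSO.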

[6] = read-out: E-selectin (Homo sapiens) (UniProt P16581); experiment: BSK_3C_Eselectin: BioMAP Diversity Plus: 3C Assay for Eselectin Biomarker Activity (AID 2283015); conditions: primary human endothelial cells (HUVEC); actives raise or lower the signal
Method in brief: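 Primary human umbilical vein endothelial cells (3C system), read 24 h after compound addition; E-selectin measured by ELISA. Bidirectional curve fitting against DMSO baseline; cytotoxicity by parallel SRB total-protein staining.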

[7] = read-out: Interleukin-1 alpha (IL1a), IL1A (gene 3552); experiment: BSK_BE3C_IL1a: BioMAP Diversity Plus: BE3C Assay for Interleukin-1 alpha (IL1a) Biomarker Activity (AID 2283016); conditions: primary human bronchial epithelial cells; actives raise or lower the signal
Method in brief: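 Human primary bronchial epithelial cells, 24 h chemical exposure; IL-1a quantified by ELISA, fitted bidirectionally against DMSO. Cytotoxicity assessed in parallel by SRB total-protein staining at the time of measurement.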

[8] = read-out: Monocyte Chemoattractant Protein-1 (MCP1), CCL2 (gene 6347); experiment: BSK_3C_MCP1: BioMAP Diversity Plus: 3C Assay for Monocyte Chemoattractant Protein-1 (MCP1) Biomarker Activity (AID 2283017); conditions: primary human endothelial cells (HUVEC); actives raise or lower the signal
Method in brief: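 Human umbilical vein endothelial cells (3C system) exposed to chemicals for 24 h; MCP-1 quantified by ELISA against the DMSO baseline with bidirectional fitting, and parallel SRB staining used to assess cytotoxicity.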

[9] = read-out: Monocyte Chemoattractant Protein-1 (MCP1), CCL2 (gene 6347); experiment: BSK_4H_MCP1: BioMAP Diversity Plus: 4H Assay for Monocyte Chemoattractant Protein-1 (MCP1) Biomarker Activity (AID 2283018); conditions: primary human endothelial cells (HUVEC); actives raise or lower the signal
Method in brief: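 Human umbilical vein endothelial cells (4H system) exposed to chemicals for 24 h in 96-well format. MCP-1 measured by ELISA; bidirectional fitting against DMSO, with SRB total-protein staining in parallel cultures for cytotoxicity.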

[10] = read-out: Human Leukocyte Antigen - DR isotype (HLADR), HLA-DRA (gene 3122); experiment: BSK_3C_HLADR: BioMAP Diversity Plus: 3C Assay for Human Leukocyte Antigen - DR isotype (HLADR) Biomarker Activity (AID 2283019); conditions: primary human endothelial cells (HUVEC); actives raise or lower the signal
Method in brief: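 HUVEC monoculture, HLA-DR measured by ELISA 24 h after chemical dosing. Fitted bidirectionally against DMSO baseline; parallel SRB staining assessed cytotoxicity, with 3C proliferation read by SRB at 48 h.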

Measured: AC50

E-selectin (Homo sapiens), sequence (P16581 whole entry, looked up): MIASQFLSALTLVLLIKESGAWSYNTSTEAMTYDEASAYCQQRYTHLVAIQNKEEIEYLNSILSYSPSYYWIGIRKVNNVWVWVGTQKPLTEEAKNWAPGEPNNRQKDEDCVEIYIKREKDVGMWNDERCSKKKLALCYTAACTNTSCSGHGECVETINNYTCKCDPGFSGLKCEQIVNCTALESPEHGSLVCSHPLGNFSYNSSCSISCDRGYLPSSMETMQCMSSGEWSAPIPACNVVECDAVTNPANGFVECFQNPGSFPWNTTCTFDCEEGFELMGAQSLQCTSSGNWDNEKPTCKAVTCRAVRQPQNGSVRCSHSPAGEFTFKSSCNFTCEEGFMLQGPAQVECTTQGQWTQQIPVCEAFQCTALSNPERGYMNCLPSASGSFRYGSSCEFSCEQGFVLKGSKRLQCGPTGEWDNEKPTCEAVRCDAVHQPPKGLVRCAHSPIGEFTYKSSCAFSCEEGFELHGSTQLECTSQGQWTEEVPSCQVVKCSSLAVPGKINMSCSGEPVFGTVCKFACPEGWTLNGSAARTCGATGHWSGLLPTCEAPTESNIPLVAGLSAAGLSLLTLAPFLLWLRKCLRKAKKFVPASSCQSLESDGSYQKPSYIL

O=c1c(-c2ccc(O)cc2)coc2cc(O)ccc12
active: [9] 13.8 µM | [10] 27.1 µM
inactive: all other assays above

OCCC(F)(F)C(F)(F)C(F)(F)C(F)(F)C(F)(F)C(F)(F)F
active: [8] 49.8 µM | [10] 46.1 µM and 42.1 µM
inactive: [1] | [2] | [3] | [4] | [5] | [6] | [7] | [8] | [9] | [10]

CCN(CC)CCNc1ccc(CNC=O)c2sc3ccc(OC)cc3c(=O)c12
active: [3] 1.85 µM | [4] 0.45 µM | [6] 27.3 µM | [7] 29.3 µM | [8] 19.4 µM | [9] 20 µM | [10] 13.4 µM
inactive: [1] | [5]

Oc1cccc(O)c1
not listed: [1] | [4] | [5]
inactive: all other assays above

CC[C@H](C)[C@@H](C(=O)O)n1sc2ccccc2c1=O
not listed: [1] | [3]
inactive: all other assays above

COc1ccc([N+](=O)[O-])cc1N
not listed: [1] | [4]
inactive: all other assays above

ClC1=C(Cl)C(Cl)(Cl)C(Cl)=C1Cl
inactive: [3] | [4] | [5]
active: [4] 17.5 µM | [6] 7.17 µM | [7] 8.21 µM | [8] 7.92 µM | [9] 7.06 µM | [10] 4.6 µM

c1ccc2c(c1)ccc1ccccc12
active: [4] 44.9 µM
not listed: [1] | [2]
inactive: all other assays above

CCc1nn(C2CCCCC2)c2cc(C3(C#N)CCC(C(=O)O)CC3)ccc12 (configuration not stated)
inactive: [3] | [4] | [7] | [9]
active: [6] 9.4 µM | [8] 10.6 µM | [10] 20 µM

COc1cc(CCC(=O)CC(=O)CCc2ccc(O)c(OC)c2)ccc1O
inactive: [2] | [4] | [5]

CCCCCCCCCCCCCCCS(=O)(=O)Oc1ccccc1
not listed: [1] | [2]
inactive: all other assays above

CC#C[C@]1(O)CC[C@H]2[C@@H]3CCC4=CC(=O)CCC4=C3[C@@H](c3ccc(N(C)C)cc3)C[C@@]21C
inactive: [3] | [5]
active: [6] 29.3 µM | [7] 32.1 µM | [8] 36.3 µM | [9] 20 µM | [10] 37.7 µM

COC(=O)CCCCC(=O)OC
not listed: [1] | [2]
inactive: all other assays above

O=[N+]([O-])c1ccc(O)cc1
inactive: [6] | [7] | [8] | [9] | [10]

CC(O)CO (configuration not stated)
not listed: [1] | [4] | [5]
inactive: all other assays above

CCCCCCC(=O)O
not listed: [1] | [2] | [4]
inactive: all other assays above

O=C(/C=C/c1ccc(O)cc1)CC(=O)/C=C/c1ccc(O)cc1
inactive: [3] | [4] | [5]

FC(F)(I)C(F)(F)C(F)(F)C(F)(F)C(F)(F)C(F)(F)I
active: [4] 20.5 µM | [7] 30 µM [middle of 5 runs]
inactive: [2]

OC1CCC(C2CCCCC2)CC1 (configuration not stated)
not listed: [1] | [2]
inactive: all other assays above

Cc1cc(CCN2CCN(c3nsc4ccccc34)CC2)cc2c1NC(=O)CC2(C)C
active: [6] 30.9 µM | [7] 30.5 µM | [8] 30.7 µM | [9] 8.35 µM | [10] 10.9 µM
inactive: [3]

Cc1oc(-c2ccccc2)nc1CCOc1ccc(C[C@H](Nc2ccccc2C(=O)c2ccccc2)C(=O)O)cc1
inactive: [2] | [3]
active: [6] 31.1 µM | [7] 5.44 µM | [8] 32.5 µM | [9] 20 µM | [10] 28.5 µM

NCC(F)(F)C(F)(F)C(F)(F)C(F)(F)C(F)(F)C(F)(F)C(F)(F)F
not listed: [1] | [2]
inactive: all other assays above

CCCCCCCCCCCCN1CCCC1=O
active: [6] 31.8 µM | [7] 33.2 µM | [8] 32.7 µM | [9] 27.8 µM | [10] 30.2 µM
inactive: [3] | [4] | [5]

c1ccc2c(c1)Cc1ccccc1-2
active: [4] 61.7 µM
not listed: [1] | [2] | [5]
inactive: all other assays above

CCC(=C(c1ccc(O)cc1)c1ccc(OCCN(C)C)cc1)c1ccccc1
inactive: [3] | [4] | [5]
active: [6] 11.1 µM | [7] 9.53 µM | [8] 8.6 µM | [9] 12.5 µM | [10] 8.28 µM

C#C[C@]1(O)CC[C@H]2[C@@H]3CCC4=CC(=O)CC[C@@H]4[C@H]3CC[C@@]21C
active: [6] 11.5 µM | [8] 6.01 µM | [10] 7.59 µM
not listed: [1] | [2]
inactive: all other assays above

Cc1cc(C)c(O)c(C)c1
not listed: [1] | [3] | [5]
inactive: all other assays above

CC1=C(/C=C/C(C)=C/C=C/C(C)=C/C(=O)O)C(C)(C)CCC1
active: [6] 20 µM | [10] 19.6 µM
inactive: [5] | [7] | [8] | [9]

CCCCC[C@H](O)CC(=O)CCc1ccc(O)c(OC)c1
inactive: [2] | [5]

CCCOC(=O)c1ccc(O)cc1
not listed: [1] | [2] | [3]
inactive: all other assays above

Oc1cc2ccccc2c2ccccc12
active: [6] 8.36 µM | [7] 17.7 µM | [8] 10 µM | [9] 7.67 µM | [10] 6.95 µM
inactive: [3] | [4]

CC(C)CCCCCCOC(=O)CCCCC(=O)OCCCCCCC(C)C
active: [4] 52.9 µM
not listed: [1] | [2] | [3]
inactive: all other assays above

NC(=O)N(O)[C@@H]1C=C[C@H](Oc2cccc(Oc3ccc(F)cc3)c2)C1
inactive: [4] | [6] | [7] | [8] | [9] | [10]

CC(=O)NC1(c2cccc(F)c2)CCN(CC[C@@]2(c3ccc(Cl)c(Cl)c3)CN(c3ccccc3)C(=O)CO2)CC1
active: [3] 49.7 µM | [5] 59.9 µM | [6] 30.7 µM | [8] 23.5 µM | [10] 24.9 µM
inactive: [7] | [9]

COCC(C)OCC(C)O (configuration not stated)
inactive: [6] | [7] | [8] | [9] | [10]

CCCCOCCO
inactive: [5] | [6] | [7] | [8] | [9] | [10]

CCCCCCCCC(=O)O
inactive: [3] | [4] | [6] | [7] | [8] | [9] | [10]
active: [4] 65.3 µM

COCC(C)O (configuration not stated)
not listed: [1] | [2] | [3]
inactive: all other assays above

CN1CCC[C@H]1c1cccnc1
not listed: [1] | [4]
inactive: all other assays above
